# Test results: PubChem BioAssay (NCATS)
# Records with an inconclusive call do not appear. Values without a mark were called inactive. Calls of active or inactive are those of the source. The call rests on the fitted dose curve; in most records, active means well fitted inhibition curve with a large enough effect; inconclusive means small, poorly fitted or top-dose-only effect; inactive means flat fitted curve, though single readings scatter.
# Assay: P-glycoprotein substrates identified in KB-8-5-11 adenocarcinoma cell line, qHTS therapeutic library screen (AID 1346987); further: nearly all actives have a fitted effect of over 65% in size
# Details: KB-8-5-11 (P-gp overexpressing) viability, CellTiter-Glo, 72 h; series mostly up to 44.5 µM; activity change, negative = cytotoxicity: at the top concentration
# Summary of the method: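 Human cervical adenocarcinoma KB-8-5-11 cells, selected in colchicine to over-express P-gp and assayed without it, were exposed for 72 h to titrated compounds. An ATP-based luminescent viability signal gave AC50.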
# On the % scale 0 is the no-effect control and ±100 the full control effect; potency means the concentration at half of the fitted maximal effect.
Compound,"activity change, negative = cytotoxicity",Potency,outcome
C[C@@H]1O[C@@H](O[C@H]2[C@H](OC(=O)[C@]34CCC(C)(C)C[C@H]3C3=CCC5[C@@]6(C)C[C@H](O)[C@H](O[C@@H]7O[C@H](CO)[C@@H](O)[C@H](O)[C@H]7O)[C@@](C)(CO)C6[C@H](O)C[C@@]5(C)[C@]3(C)C[C@H]4O)OC[C@H](O)[C@@H]2O)[C@H](O)[C@H](O)[C@H]1O[C@@H]1OC[C@@H](O)[C@H](O[C@H]2OC[C@](O)(CO)[C@H]2O)[C@H]1O (stereo not given in full),4.28% [at 9.29 µM],–,–
Cc1ccc([N+](=O)[O-])cc1S(=O)(=O)N(C)/N=C/c1cnc2ccc(Br)cn12,–,0.231 µM (active),–
C=C(C(=O)O)C1CCC2(C)CCC(O)C(C)(O)C2C1 (stereo not given),-8.05%,–,–
CC1=C(CCC(C)CC(=O)O)[C@@]2(C)CCCC(C)(C)C2CC1=O (stereo not given in full),-2.03%,–,–
C[C@@H]1C[C@@H](O)[C@@]23CO[C@@H](O)[C@@H]2CCC[C@@H]3[C@@]12C[C@@H](c1ccoc1)OC2=O,–,–,inactive
C=CC1C(OC2OC(CO)C(O)C(O)C2O)OC=C(C(=O)OC)C1CC1CC(=O)CC(CCc2ccc(O)cc2)O1 (stereo not given),4.32% [at 17.3 µM],–,–
C=C[C@]1(C)C[C@H](O)[C@@H]2[C@H](OC(=O)[C@@H]2C)C1/C(C)=C/O[C@@H]1O[C@H](CO)[C@@H](O)[C@H](O)[C@H]1O (stereo not given in full),–,–,inactive [at 17.3 µM]
Cc1cnc(Nc2ccc(F)cc2Cl)nc1-c1c[nH]c(C(=O)NC(CO)c2cccc(Cl)c2)c1 (stereo not given),–,3.66 µM (active),–
Cc1cc(O)cc(O[C@@H]2O[C@H](CO)[C@@H](O)[C@H](O)[C@H]2O)c1,–,–,inactive
C/C=C/c1ccc(O[C@@H]2O[C@H](CO)[C@@H](O)[C@H](O)[C@H]2O)c(OC)c1,-12.3%,–,–
C=C1OC2CC(C(=O)O)C=CC2NC1=O (stereo not given),–,–,inactive
CC(C)C(NC(=O)c1ccc2ccccc2n1)C(=O)NC(CC(=O)O)C(=O)COc1c(F)cccc1F (stereo not given),–,–,inactive
CC1CC[C@]2(C(=O)O)CC[C@]3(C(=O)O)C(=CCC4[C@@]5(C)CC[C@H](O[C@@H]6O[C@H](CO)[C@@H](O)[C@H](O)[C@H]6O)C(C)(C)C5CC[C@]43C)C2C1C (stereo not given in full),3.65% [at 17.3 µM],–,–
COC(=O)N1CCC(n2ncc3c(N4CCOCC4)nc(-c4ccc(NC(=O)Nc5ccc(CO)cc5)cc4)nc32)CC1,–,2.59 µM (active),–
CCC(C)C(=O)OC1CC(C)C=C2C=CC(C)C(CCC(O)CC(O)CC(=O)O)C21 (stereo not given),-12.7% [at 17.3 µM],–,–
C/C=C/C=C/C(O)=C1\C(=O)[C@]2(C)C3C(C(=O)CC/C=C/C)=C(O)C4(C)C1[C@]1(C)O[C@@]4(O)[C@@]3(C)O[C@@]12O,-6.58% [at 17.3 µM],–,–
COc1ccc(N(C)c2nc(C)nc3ccccc23)cc1,–,0.0065 µM (active),–
O=C(O)CC1CCC(c2ccc(-c3ccc4nc(C(=O)NCc5ccc(OC(F)(F)F)cc5)cn4c3)cc2)CC1 (stereo not given),-9.99%,–,–
C[C@@H]1O[C@@H](OC[C@H]2O[C@@H](Oc3cc(O)cc4c3C(=O)C(O)(Cc3ccc(O)cc3)O4)[C@H](O)[C@@H](O)[C@@H]2O)[C@H](O)[C@H](O)[C@H]1O (stereo not given in full),–,–,inactive [at 17.3 µM]
Cn1cc(S(=O)(=O)c2ccc(Cl)cc2)c2cccc(N3CCNCC3)c21,–,20.6 µM (active),–
CCOc1cc(C(=O)N2CCC(N3CCN(C)CC3)CC2)ccc1Nc1ncc2c(n1)N(C1CCCC1)c1ccccc1C(=O)N2C,–,13 µM (active),–
COc1c2c(cc3c1-c1c(cc4c(c1OC)OCO4)CC(C)C(C)C3)OCO2 (stereo not given),-4.87%,–,–
C#CCN(Cc1cc2c(=O)n(C)c(CN3CCN(C)CC3)nc2cc1Cl)c1ccc(C(=O)NCc2cccnc2)cc1,–,0.259 µM (active),–
CC1(C)CCCC2(C)C(CO)C(CO)=CCC12 (stereo not given),-5.95%,–,–
C=CC[C@]12C[C@@H](OC)C(=O)C(OC)=C1O[C@@H](c1cc(OC)c3c(c1)OCO3)[C@@H]2C,-13.7% [at 17.3 µM],–,–
C[C@@H]1O[C@@H](O[C@H]2[C@@H]3C=CO[C@@H](O[C@@H]4O[C@H](CO)[C@@H](O)[C@H](O)[C@H]4O)[C@@H]3[C@@]3(CO)O[C@@H]23)[C@H](OC(=O)/C=C/c2ccc(O)c(O)c2)[C@H](O)[C@H]1O,–,–,inactive [at 17.3 µM]
c1cc(Nc2cc(C3CC3)[nH]n2)nc(Nc2ccc3nc[nH]c3c2)n1,–,6.51 µM (active),–
CC(C)(O)CC(CO)NC(=O)CC(O)CC(=O)Cc1ccccc1 (stereo not given),–,–,inactive
O=C1C=CC(O)(/C=C/C(=O)OC[C@H]2O[C@@H](Oc3ccc(O)cc3)[C@H](O)[C@@H](O)[C@@H]2O)C=C1,4.31% [at 17.3 µM],–,–
CCc1cc(CN2CC(C(=O)O)C2)sc1-c1noc(-c2ccc(Oc3ccccc3)cc2)n1,8.48% [at 17.3 µM],–,–
